Assay results published in PubChem BioAssay (EPA / NIEHS).
Active and inactive are the calls of the source. Rule for the calls: active = hit-call score of the fitted dose curve at least 0.9, where 1 is the maximum; inactive = score below 0.9.

Assay: CCTE_Harrill_HTTr_Apoptosis_MCF7: CCTE's 6-hour Apoptosis Assessment for the High-Throughput Transcriptomics (HTTr) Platform, in MCF-7 cells cultured in DMEM + 10% fetal bovine serum, Harrill Lab (AID 2284011)
Description: This is a cell-based assay that evaluates apoptosis using high content imaging to evaluate activation of caspase-3/7 using the CellEvent Caspase 3/7 Green detection reagent in 384-well format.One of seven assay components measured from the CCTE_Harrill_HTTr_Apoptosis assay. This was part of a full screening experiment. This is a cell-based assay that evaluates apoptosis in MCF-7 cells cultured in DMEM + 10% fetal bovine serum. High content imaging is used to evaluate activation of caspase-3/7 using the CellEvent Caspase 3/7 Green detection reagent. Measurements are taken at 6 hours after chemical dosing in 384-well format.The assay component endpoint CCTE_Harrill_HTTr_Apoptosis_MCF7 was analyzed with bidirectional fitting relation to DMSO as the negative control and baseline of activity. Using a type of viability reporter, gain-of-signal activity can be used to evaluate activation of caspase-3/7 using the CellEvent Caspase 3/7 Green detection reagent to understand changes in apoptosis. To generalize the intended target to other relatable targets, this assay endpoint is annotated to cell cycle, where the subfamily is apoptosis.
Chemicals were tested in MCF7 cells in an eight point dilution series with a six hour exposure duration.

Row | SMILES | outcome | AC50
1 | Clc1ccc(C(c2ccc(Cl)cc2)C(Cl)(Cl)Cl)cc1 | inactive | 
2 | OCCOCCO | inactive | 
3 | CCC[CH2][Sn]([Cl])([CH2]CCC)[CH2]CCC |  | 10.9 µM (active)
4 | CCOc1cccc(C2(N3CCN(c4ccccc4)CC3)CCC(C)CC2)c1 (stereo not given) | inactive | 
5 | CCC(C)c1ccc(O)cc1 (stereo not given) | inactive | 
6 | [Cl-].[Cl-].[Hg+2] | inactive | 
7 | O=C(Nc1ccccc1)c1ccccc1I | inactive | 
8 | CC(C)(OOC(C)(C)c1ccccc1)c1ccccc1 | inactive | 
9 | O=C1CCCO1 | inactive | 
10 | OCCCl | inactive | 
11 | CC(C)(C)OOC(C)(C)CCC(C)(C)OOC(C)(C)C | inactive | 
12 | Nc1ccc(N=Nc2ccccc2)cc1 | inactive | 
13 | Cc1ccc([N+](=O)[O-])cc1 | inactive | 
14 | N#CC(Br)Br | inactive | 
15 | CN(C)[C@@H]1C(=O)C(C(N)=O)=C(O)[C@@]2(O)C(=O)C3=C(O)c4c(O)cccc4[C@@](C)(O)[C@H]3C[C@@H]12 | inactive | 
16 | Clc1ccc(C(c2ccc(Cl)cc2)C(Cl)Cl)cc1 | inactive | 
17 | CN(C)c1ccc(C(=O)c2ccc(N(C)C)cc2)cc1 | inactive | 
18 | C=CCc1ccc2c(c1)OCO2 | inactive | 
19 | c1ccc(N=Nc2ccccc2)cc1 | inactive | 
20 | COc1cc(C=O)cc2c1[C@H](COC(N)=O)[C@]1(OC(C)=O)ON2C[C@H]2[C@@H]1N2C(C)=O | inactive | 

Row | SMILES | outcome | AC50
21 | ClC1=C(Cl)[C@]2(Cl)[C@H]3[C@H]([C@@H]4C=C[C@H]3C4)[C@@]1(Cl)C2(Cl)Cl | inactive | 
22 | O=[N+]([O-])C(Br)(CO)CO | inactive | 
23 | O=[N+]([O-])c1ccc(Oc2ccc(Cl)cc2Cl)cc1 | inactive | 
24 | CS(=O)(=O)NC(=O)c1cc(Oc2ccc(C(F)(F)F)cc2Cl)ccc1[N+](=O)[O-] | inactive | 
25 | COC(=O)c1ccccc1N | inactive | 
26 | CNC(=O)Oc1cccc2c1OC(C)(C)C2 | inactive | 
27 | Cc1ccc(N)c(N)c1 | inactive | 
28 | CCOC(=O)[C@]1(c2ccccc2)Oc2ccccc2[C@@H]1N | inactive | 
29 | C[N+](C)(C)CC1CO1 (stereo not given) | inactive | 
30 | CC(C)(C)C(O)(CCc1ccc(Cl)cc1)Cn1cncn1 (stereo not given) | inactive | 
31 | O=C(N[C@H](c1ccccc1)[C@@H]1CN2CCC1CC2)c1c(Cl)ccc(C(F)(F)F)c1Cl | inactive | 
32 | COP(=S)(OC)SCN1C(=O)c2ccccc2C1=O | inactive | 
33 | CCCCCCCCOC(=O)c1ccc(C(=O)OCCCCCCCC)c(C(=O)OCCCCCCCC)c1 | inactive | 
34 | Brc1ccc(Oc2ccccc2)cc1 | inactive | 
35 | CCCCOC(=O)c1ccccc1C(=O)OCc1ccccc1 | inactive | 
36 | Oc1ccc2ccc3cccc4ccc1c2c34 |  | 48.2 µM (active)
37 | Cc1cc(N=Nc2ccccc2C)ccc1N | inactive | 
38 | O=P(OCCCl)(OCCCl)OCCCl | inactive | 
39 | CC(O)CCO (stereo not given) | inactive | 
40 | [O-][Cl+]O | inactive | 
